The text below walks through data of PubChem BioAssay (NCI).

This is part of a sample that, as a whole, favours compounds with a hit. Of some 79,000 tested, about 15% had one in any assay. A number with no mark means an inactive call. Calls of active or inactive are those of the source. Rule as the data show it: active = growth inhibition above about 70%; inactive = the rest.

A short description of assay [1]: NCI Yeast Anticancer Drug Screen. Data for the rad50 strain (AID 155).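 Also: 0% = growth of vehicle-only cultures of the same strain.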 The conditions noted are these: S. cerevisiae rad50 strain growth inhibition; at 50.0 µM; active compounds read high. The essentials:
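Inhibition values express reduced yeast growth in compound-treated cultures relative to vehicle-treated controls.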

Assay [2] can be described thus: NCI Yeast Anticancer Drug Screen. Data for the mec2-1 strain (AID 157). The conditions noted are these: S. cerevisiae mec2-1 strain, at 50.0 µM, active compounds read high. The procedure, abridged:
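Mutant yeast (mec2-1) grown with compound; growth inhibition relative to vehicle control reported.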

Assay [3] can be described thus: NCI Yeast Anticancer Drug Screen. Data for the sgs1 mgt1 strain (AID 161).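 Also: 0% = growth of cultures given vehicle only.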 The conditions noted are these: S. cerevisiae sgs1 mgt1 strain, at 50.0 µM, active compounds read high. The essentials: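 Percent growth inhibition was derived by comparing compound-exposed mutant yeast with vehicle-exposed cultures. The strain carries alterations in DNA damage repair.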
Assay [4] is described as follows: NCI Yeast Anticancer Drug Screen. Data for the cln2 rad14 strain (AID 165).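 Also: 0% = growth equal to vehicle treated cultures.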 The conditions noted are these: S. cerevisiae cln2 rad14 strain, at 50.0 µM, active compounds read high. The procedure, abridged: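 Readout is yeast growth inhibition versus vehicle-treated controls, using a strain with cln2 and rad14 alterations exposed to compound.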
Assay [5] can be described thus: NCI Yeast Anticancer Drug Screen. Data for the bub3 strain (AID 167). The conditions noted are these: S. cerevisiae bub3 mutant strain, at 50.0 µM, active compounds read high. The essentials:
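Steps: expose the mutant yeast strain to compound; grow alongside vehicle-treated cultures; measure growth; express inhibition against the vehicle cultures.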

Assay [6] is described as follows: NCI Yeast Anticancer Drug Screen. Data for the mlh1 rad18 strain (AID 175). The conditions noted are these: S. cerevisiae mlh1 rad18 strain growth inhibition; at 50.0 µM; active compounds read high. The essentials: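 Genetically defined yeast (DNA repair-deficient) exposed to compounds; growth inhibition determined relative to vehicle.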

On to `Cc1ccc2cccc(-c3cccc4ccccc34)c2n1`, for which the growth inhibition in assay [1] is 5.3%; in assay [2], 7.9%; in assay [3], 3.4%; in assay [4], -0.05%; in assay [5], -2.35%; in assay [6], 28.8%.

For `C=CC(OC(=O)/C=C/C)OC(=O)/C=C/C`, the growth inhibition was 16.9% in assay [1]; 0.85% in assay [2]; 6.8% in assay [3]; 12.6% in assay [4]; 20.1% in assay [5]; 21.6% in assay [6].

In the case of `NC(=S)N/N=C1\C(=O)N(CCc2ccccc2)C(=O)C1C(=O)NCCc1ccccc1` (stereo unspecified), the growth inhibition in assay [1] is -16.4%; in assay [2] it was -27.7%; in assay [3], -35.6%; in assay [4], 14.1%; in assay [5], -5.8%; in assay [6] it was -15.2%.

Consider `O=C(Cc1ccccc1)NN1C(=O)/C(=C\c2ccc([N+](=O)[O-])cc2)SC1=Nc1ccccc1`, for which the growth inhibition in assay [1] was -2.8%; in assay [2], -8.85%; in assay [3], 52.1%; in assay [4], 15.2%; in assay [5], -18.9%; in assay [6] it was 28.5%.

`CN(C)c1ccc(-c2c(C#N)c(O)n(NS(=O)(=O)c3ccccc3)c(=O)c2C#N)cc1`: the growth inhibition in assay [1] is -28.9%; in assay [2], -10.7%; in assay [3] it was -14.2%; in assay [4] it was 13.9%; in assay [5], -21.4%; in assay [6], -14.2%.

On to `CN(C)Cc1cc(C(C)(C)CC(C)(C)C)cc(Br)c1O`, for which the growth inhibition in assay [1] is 33%; in assay [2], 21.4%; in assay [3], 30.6%; in assay [4], 28.8%; in assay [5] it was 39.7%; in assay [6], 26.9%.

Regarding `CC1(C)CC(=O)C(CC2=C(N)CC(C)(C)CC2=O)=C(N)C1`, the growth inhibition in assay [1] is 1.8%; in assay [2], 5.8%; in assay [3] it was 9.9%; in assay [4] it was -13.3%; in assay [5] it was 10.6%; in assay [6] it was 31.7%.

On to `O=[N+]([O-])c1ccc(N=Nc2c(S(=O)(=O)O)cc3cc(S(=O)(=O)O)ccc3c2O)c([N+](=O)[O-])c1`, for which the growth inhibition was 24.3% in assay [1]; 0.9% in assay [2]; 30.9% in assay [3]; 31.3% in assay [4]; 32.1% in assay [5]; 20.2% in assay [6].

For `Cc1ccc(-c2nc3scc(C)n3n2)cc1`, the growth inhibition in assay [1] is 0.85%; in assay [2], 6.6%; in assay [3], -4.5%; in assay [4], -29%; in assay [5], 7.65%; in assay [6] it was 8.85%.

Turning to `C[CH2][GeH][CH2]C.C[CH2][Ge]([CH2]C)[CH2]C`, the growth inhibition is 95.2% (active) in assay [1]; 97% (active) in assay [2]; 60.8% in assay [3]; 96.5% (active) in assay [4]; 96% (active) in assay [5]; 94.8% (active) in assay [6].

On to `CC1=C(O)C(=O)C2C(=O)C1C1Cc3ccccc3C21` (stereo unspecified), for which the growth inhibition was -21.1% in assay [1]; -2.05% in assay [2]; -24.6% in assay [3]; -3.2% in assay [4]; -2.1% in assay [5]; -17.6% in assay [6].

For `CCCC(C)C(O)C(C)C` (stereo unspecified), the growth inhibition in assay [1] was 1.25%; in assay [2], -19.8%; in assay [3], -5.1%; in assay [4], 3.6%; in assay [5], 8.7%; in assay [6], -18.7%.

In the case of `CC1CC(=O)Nc2ncccc2N1` (stereo unspecified), the growth inhibition was 5.75% in assay [1]; -4.2% in assay [2]; 4.2% in assay [3]; -28.6% in assay [4]; 8.05% in assay [5]; -9.45% in assay [6].

As for `CC(=O)c1ccc(O)c(CN(C2CCCCC2)C2CCCCC2)c1O`, the growth inhibition was -2.9% in assay [1]; -10.3% in assay [2]; -36.1% in assay [3]; 12.4% in assay [4]; -18% in assay [5]; 4.5% in assay [6].

For the compound `CC1C(=O)OC2CC[N+]3(C(=O)C(F)(F)F)CC4OC4(COC(=O)C(C)(O)C1(C)O)C23` (stereo unspecified), the growth inhibition is -13.2% in assay [1]; -32% in assay [2]; -12.8% in assay [3]; 2.2% in assay [4]; 0.65% in assay [5]; -8.9% in assay [6].

Regarding `CCOC(=O)N[C@@H]1C(CC(=O)OC)O[C@H]2OC(C)(C)O[C@H]21` (stereo partly specified), the growth inhibition is 18.1% in assay [1]; -7.2% in assay [2]; 10.4% in assay [3]; 7.4% in assay [4]; -9.55% in assay [5]; 6.25% in assay [6].

Take `CC12CCC3c4ccc(Cc5ccc([N+](=O)[O-])cc5)cc4CCC3C1CCC2=O` (stereo unspecified): the growth inhibition was 32.6% in assay [1]; 9.2% in assay [2]; 10.8% in assay [3]; 19.7% in assay [4]; 1.05% in assay [5]; 25.6% in assay [6].

For the compound `O=c1[nH]c2ccccc2c(N=Cc2ccccc2)c1-c1ccccc1`, the growth inhibition is -6.95% in assay [1]; -20.6% in assay [2]; -4.6% in assay [3]; -26.8% in assay [4]; -12.1% in assay [5]; -0.4% in assay [6].

In the case of `CCN(CC)C(=S)SCCCS(=O)(=O)O`, the growth inhibition is 17.7% in assay [1]; -9.95% in assay [2]; 1.75% in assay [3]; 9.2% in assay [4]; 22.3% in assay [5]; 8.75% in assay [6].

Regarding `COc1cccc([B-]23OCC[N+]2(CNC(=O)c2ccccc2O)CCO3)c1` (stereo unspecified), the growth inhibition in assay [1] is 29.6%; in assay [2], 2.95%; in assay [3], 12.9%; in assay [4], 6.75%; in assay [5] it was -3.25%; in assay [6], 19.4%.

Regarding `C=C(C)CNC(=S)N(N)c1ccc(OC)cc1`, the growth inhibition in assay [1] was 39.5%; in assay [2] it was 9.75%; in assay [3] it was 16.6%; in assay [4] it was -2.2%; in assay [5], 12.4%; in assay [6] it was 36.1%.
